Screening results from PubChem.
Spn DPM-DC inh: S. pneumoniae DPM-DC inhibition; 65,000 tested, 0.49% active; calls only at 10 µM; purified DPM-DC, PK/LDH coupled NADH fluorescence; AID 556;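 active = the 320 compounds with the highest percent inhibition in the single-dose primary screen, excluding strongly autofluorescent ones, cut at about 32% in these data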;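 also: kinetic rate of NADH fluorescence loss reporting ADP formed by the decarboxylase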
Spn MK inh: blocks S. pneumoniae mevalonate kinase; inhibition, % at 10 µM; 65,000 tested, 0.48% active; purified MK, PK/LDH-coupled NADH absorbance 340 nm; AID 555;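 active = ranked among the strongest by inhibition in the single 10 µM screen, a fixed top-ranked set picked for dose follow-up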
Abs 340nm: compounds absorbing at 340 nm; compound absorbance at 340 nm, fold over control; fold change at 10 µM; 65,000 tested, under 10 active;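 active = at 10 µM dose, initial 340 nm absorbance at least 2 fold that of control wells; inactive = change under 2 fold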;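 also: initial absorbance extrapolated from kinetic A340 decline of NADH oxidation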
Fluor 339 460: intrinsic fluorescence of library compounds, ex339/em460 – biochemical, MLSMR library, data from DPM-DC assay, artefact control, profiling panel | AID 709 | compound autofluorescence, ex339/em460 nm, NADH buffer; hits give high values; 1 = no-compound wells, NADH background | 65,000 tested, 5.5% active | fluorescence fold increase at 10 µM;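 active = at 10 µM, mean starting fluorescence two-fold or more over control wells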;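 also: signal is the first read of a kinetic run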
NADH coupling: blocks coupling enzymes of NAD/NADH assays; IC50, µM (top dose mostly 10 µM); 65,000 tested, 0.02% active; coupled PK/LDH NADH assays, four targets;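 active = single-dose screening hits from any of four coupled enzyme assays that gave an IC50 when retested across doses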;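 also: the DPM-DC format reads NADH fluorescence rather than 340 nm absorbance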
Spn PMK inh: inhibitors of Streptococcus pneumoniae phosphomevalonate kinase | 65,000 tested, 0.49% active | inhibition, % at 10 µM | AID 539 | purified PMK, PK/LDH-coupled NADH absorbance 340 nm;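 active = top-ranked compounds by inhibition in the single 10 µM screen, taking a fixed number of the strongest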
Hits are given with their value. Hits are enriched below; roughly 6.3% of the tested compounds scored in any of these assays.

How did COc1ccccc1N/C(N)=N/c1nc(CSc2ccc(C)cc2)cc(=O)[nH]1 do in these assays?
Spn DPM-DC inh: inactive; Spn MK inh: inactive; Abs 340nm: inactive; Fluor 339 460: inactive; NADH coupling: inactive; Spn PMK inh: inactive

Results for CCn1c(=N)c(C(N)=O)cc2c(=O)n3cccc(C)c3nc21 ?
Spn MK inh: inactive; Abs 340nm: inactive; Fluor 339 460: inactive; NADH coupling: inactive; Spn PMK inh: inactive

How did COc1ccc2c(c1)CCc1cc(C(=O)N3CCN(c4ccc(N5CCOCC5)nn4)CC3)sc1-2 do in these assays?
Spn MK inh: inactive; Abs 340nm: inactive; Fluor 339 460: 2.5; NADH coupling: inactive; Spn PMK inh: inactive

How did COc1ccccc1-c1coc2c(CN3CCN(CCO)CC3)c(O)ccc2c1=O do in these assays?
Spn MK inh: inactive; Abs 340nm: inactive; Fluor 339 460: 3; NADH coupling: inactive; Spn PMK inh: inactive

What do the screens show for `Cc1cc(C)nc(NS(=O)(=O)c2ccc(NC(=O)CCCN3C(=O)c4ccccc4C3=O)cc2)n1`?
Spn DPM-DC inh: inactive; Spn MK inh: inactive; Abs 340nm: inactive; Fluor 339 460: inactive; NADH coupling: inactive; Spn PMK inh: inactive

Results for CCOc1ccccc1C(=O)N(Cc1cccs1)C1CCS(=O)(=O)C1 (configuration not stated) ?
Spn DPM-DC inh: inactive; Spn MK inh: inactive; Abs 340nm: inactive; Fluor 339 460: inactive; NADH coupling: inactive; Spn PMK inh: inactive

What do the screens show for `Cc1occc1C(=O)NC1CCCCCC1`?
Spn DPM-DC inh: inactive; Spn MK inh: inactive; Abs 340nm: inactive; Fluor 339 460: inactive; NADH coupling: inactive; Spn PMK inh: inactive

Results for COc1ccc(-c2cc(C(=O)OCC(=O)N3CCCC3)c3ccccc3n2)cc1 ?
Spn DPM-DC inh: inactive; Spn MK inh: inactive; Abs 340nm: inactive; Fluor 339 460: 2.9; NADH coupling: inactive; Spn PMK inh: inactive

What do the screens show for `Cc1ccc(-n2c(Cn3cnc4ccccc43)nnc2SCC(=O)O)cc1`?
Spn DPM-DC inh: inactive; Spn MK inh: inactive; Abs 340nm: inactive; Fluor 339 460: inactive; NADH coupling: inactive; Spn PMK inh: inactive

How did CCN1CCN(Cc2c(O)c(Cl)cc3c(C)cc(=O)oc23)CC1 do in these assays?
Spn MK inh: inactive; Abs 340nm: inactive; Fluor 339 460: 2.22; NADH coupling: inactive; Spn PMK inh: inactive

What do the screens show for `O=C(O)C1CCCN1S(=O)(=O)c1ccc2[nH]c(=O)c(=O)[nH]c2c1` (configuration not stated)?
Spn DPM-DC inh: inactive; Spn MK inh: inactive; Abs 340nm: inactive; Fluor 339 460: inactive; NADH coupling: inactive; Spn PMK inh: inactive

How did COC(=O)c1ccc(N2C(=O)CC(Sc3n[nH]c(C)n3)C2=O)cc1 (configuration not stated) do in these assays?
Spn DPM-DC inh: inactive; Spn MK inh: inactive; Abs 340nm: inactive; Fluor 339 460: inactive; NADH coupling: inactive; Spn PMK inh: inactive

Results for CC1(C)Cc2c(C#N)c(NCCc3ccccc3)nc(-c3ccco3)c2CO1 ?
Spn MK inh: inactive; Abs 340nm: inactive; Fluor 339 460: 2.3; NADH coupling: inactive; Spn PMK inh: inactive

What do the screens show for `COc1cc2cc(CN(CCO)S(=O)(=O)c3ccccc3Cl)c(=O)[nH]c2cc1OC`?
Spn DPM-DC inh: inactive; Spn MK inh: inactive; Abs 340nm: inactive; Fluor 339 460: 3.08; NADH coupling: inactive; Spn PMK inh: inactive

Results for CCC(CO)NC(=O)c1cccc(S(=O)(=O)N2c3ccccc3CC2C)c1 (configuration not stated) ?
Spn DPM-DC inh: inactive; Spn MK inh: inactive; Abs 340nm: inactive; Fluor 339 460: inactive; NADH coupling: inactive; Spn PMK inh: inactive

How did CCOc1ccc2nc(N3CCOCC3)nc(C)c2c1 do in these assays?
Spn MK inh: inactive; Abs 340nm: inactive; Fluor 339 460: 3.8; NADH coupling: inactive; Spn PMK inh: inactive

Results for COc1cc(OC)cc(C(=O)N2CCN(Cc3ccccc3C(F)(F)F)CC2)c1 ?
Spn DPM-DC inh: inactive; Spn MK inh: 50; Abs 340nm: inactive; Fluor 339 460: inactive; NADH coupling: inactive; Spn PMK inh: inactive

How did CC(C)Cn1cc(C(=O)NCC2CCCO2)c2c3ccccc3n(C)c2c1=O (configuration not stated) do in these assays?
Spn DPM-DC inh: inactive; Spn MK inh: inactive; Abs 340nm: inactive; Fluor 339 460: 2.5; NADH coupling: inactive; Spn PMK inh: inactive

Results for CCOCCCNC(=O)C1CCN(S(=O)(=O)N(CC(C)C)CC(C)C)CC1 ?
Spn DPM-DC inh: inactive; Spn MK inh: inactive; Abs 340nm: inactive; Fluor 339 460: inactive; NADH coupling: inactive; Spn PMK inh: 26

What do the screens show for `CCCc1cc(NCCN2CCOCC2)n2c(nc3ccccc32)c1C#N`?
Spn MK inh: inactive; Abs 340nm: inactive; Fluor 339 460: 2.34; NADH coupling: inactive; Spn PMK inh: inactive

How did Cc1c(NC(=O)CN2C(=O)c3ccccc3S2(=O)=O)c(=O)n(-c2ccccc2)n1C do in these assays?
Spn DPM-DC inh: inactive; Spn MK inh: inactive; Abs 340nm: inactive; Fluor 339 460: inactive; NADH coupling: inactive; Spn PMK inh: inactive

Results for COc1ccc(-c2cc(C(F)(F)F)nc(N3CCOCC3)n2)cc1OC ?
Spn DPM-DC inh: inactive; Spn MK inh: inactive; Abs 340nm: inactive; Fluor 339 460: inactive; NADH coupling: inactive; Spn PMK inh: inactive

How did CCOC(=O)c1nc(N2CCN(C(=O)OCC)CC2)c2c3c(sc2n1)CCCC3 do in these assays?
Spn MK inh: inactive; Abs 340nm: inactive; Fluor 339 460: 3.7; NADH coupling: inactive; Spn PMK inh: inactive

How did CCOC(=O)c1sc2cccc(F)c2c1N do in these assays?
Spn MK inh: inactive; Abs 340nm: inactive; Fluor 339 460: 2.7; NADH coupling: inactive; Spn PMK inh: inactive

Results for CCOC(=O)c1cc2c(=O)n3ccccc3nc2n(CC(C)C)c1=NC(=O)c1ccco1 ?
Spn MK inh: inactive; Abs 340nm: inactive; Fluor 339 460: 2.47; NADH coupling: inactive; Spn PMK inh: inactive

What do the screens show for `CCCCCOC(=O)c1cc(=O)[nH]c2ccccc12`?
Spn DPM-DC inh: inactive; Spn MK inh: inactive; Abs 340nm: inactive; Fluor 339 460: 2; NADH coupling: inactive; Spn PMK inh: inactive

How did CCCCCCc1cc2cc(C(=O)NC)c(=N)oc2cc1O do in these assays?
Spn MK inh: inactive; Abs 340nm: inactive; Fluor 339 460: 2.3; NADH coupling: inactive; Spn PMK inh: inactive

How did CCCc1nc(SCC(=O)c2ccc(OC)cc2)c2c(=O)n(C)c(=O)n(C)c2n1 do in these assays?
Spn DPM-DC inh: inactive; Spn MK inh: inactive; Abs 340nm: inactive; Fluor 339 460: inactive; NADH coupling: inactive; Spn PMK inh: inactive

What do the screens show for `CCOC(=O)c1cc2c(=O)n3ccccc3nc2n(Cc2ccc(Cl)cc2)c1=N`?
Spn DPM-DC inh: inactive; Spn MK inh: inactive; Abs 340nm: inactive; Fluor 339 460: 2.3; NADH coupling: inactive; Spn PMK inh: inactive

What do the screens show for `O=c1cc(-c2ccncc2)oc2ccccc12`?
Spn DPM-DC inh: inactive; Spn MK inh: inactive; Abs 340nm: inactive; Fluor 339 460: inactive; NADH coupling: inactive; Spn PMK inh: inactive

How did Cc1ccc(CNc2ccc(N3CCOCC3)c(C(=O)O)c2)s1 do in these assays?
Spn DPM-DC inh: inactive; Spn MK inh: inactive; Abs 340nm: inactive; Fluor 339 460: 2.4; NADH coupling: inactive; Spn PMK inh: inactive
